Assays:
Settings in all cases: concentration: 1 μM, replicates: in singlicate; n = 1
[1] = test system: MTOR
[2] = test system: MUSK
[3] = test system: MYLK2
[4] = test system: MYLK4
[5] = test system: MYLK
[6] = test system: MYO3A
[7] = test system: MYO3B
[8] = test system: T1, NDR1
T1 construct: gene STK38

[9] = test system: NDR2
[10] = test system: NEK10
[11] = test system: NEK11
[12] = test system: NEK1
[13] = test system: NEK2
[14] = test system: NEK3
[15] = test system: NEK4
[16] = test system: NEK5
[17] = test system: NEK6
[18] = test system: NEK7
[19] = test system: NEK9
[20] = test system: T2, NIK
T2 construct: gene MAP3K14
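Further: KINOMEscan kinase panel screen.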

Structure (SMILES)	%Inh [1]	%Inh [2]	%Inh [3]	%Inh [4]	%Inh [5]	%Inh [6]	%Inh [7]	%Inh [8]	%Inh [9]	%Inh [10]	%Inh [11]	%Inh [12]	%Inh [13]	%Inh [14]	%Inh [15]	%Inh [16]	%Inh [17]	%Inh [18]	%Inh [19]	%Inh [20]
c1ccc(Oc2ccc(Nc3ccnc4cc(-c5ccc(CN6CCCCC6)o5)ccc34)cc2)nc1 [GW567143]	2%	24%	0%	0%	0%	0%	14%	0%	0%	1%	0%	0%	0%	0%	25%	0%	0%	0%	2%	6%
CCNC(=O)/C=C/c1n[nH]c2cc(Sc3ccccc3C(=O)NC)ccc12	14%	32%	3%	20%	11%	8%	0%	25%	18%	24%	0%	0%	0%	26%	0%	5%	38%	0%	0%	0%
Cc1ccc(Nc2ccnc(Nc3ccc(C)c(F)c3)n2)cc1O.Cl [GW582868]	15%	12%	0%	29%	9%	2%	0%	0%	0%	0%	3%	0%	1%	10%	7%	4%	0%	0%	0%	10%
Fc1cc(Cl)ccc1Nc1ccnc2cc(-c3ccc(CN4CCSCC4)o3)ccc12 [GW560106]	6%	0%	13%	0%	38%	38%	0%	12%	31%	15%	22%	0%	1%	5%	0%	9%	0%	0%	5%	28%
CC(C)c1nc(-c2ccc(F)c(NS(=O)(=O)c3c(F)cccc3F)c2)c(-c2ccnc(Nc3ccc(N4CCOCC4)nc3)n2)s1 [GSK1804250]	32%	8%	2%	1%	7%	51%	54%	23%	0%	7%	97.6%	16%	31%	3%	10%	1%	7%	8%	85%	9%
COc1cccc(-c2nc(-c3ccccc3)[nH]c2-c2ccncc2)c1 [SB-610250]	13%	0%	8%	0%	0%	18%	0%	9%	0%	20%	26%	100%	0%	11%	16%	1%	4%	0%	4%	0%
Cn1cc(-c2ccc3c(c2)CCN3C(=O)Cc2cc(F)cc(C(F)(F)F)c2)c2c(N)ncnc21 [GSK2635225]	35%	28%	27%	1%	12%	42%	0%	25%	13%	6%	8%	9%	18%	0%	13%	0%	6%	0%	25%	15%
CN(C)c1ncnc2nc[nH]c12 [SKF-31736]	54%	14%	0%	30%	0%	0%	0%	35%	24%	21%	0%	0%	0%	41%	0%	12%	0%	0%	0%	51%
